Here are results for eight molecules from PubChem BioAssay (NCI).

Test in all cases: NCI-60 one-dose screen, 48 h (100 = growth as untreated, 0 = no growth, -100 = all killed)
The test system of one assay is NCI-H23 lung. Conditions: 10 µM unless noted.
A further assay concerns NCI-H226 lung. Conditions: 10 µM unless noted.
In another assay the test system is NCI-H322M lung. Conditions: 10 µM unless noted.
For a further assay, the system named is HOP-62 NSCLC. Conditions: 10 µM unless noted.
The next assay relates to NCI-H460 lung. Conditions: 10 µM unless noted.
The test system of another assay is HOP-92 NSCLC. Conditions: 10 µM unless noted.
The subject of another assay is NCI-H522 lung. Conditions: 10 µM unless noted.
A further assay relates to A549/ATCC NSCLC. Conditions: 10 µM unless noted.
In another assay the test system is 786-0 renal. Conditions: 10 µM unless noted.
The subject of another assay is COLO 205 colon. Conditions: 10 µM unless noted.
For another assay, the system named is DU-145 prostate. Conditions: 10 µM unless noted.
A further assay deals with K-562 leukemia. Conditions: 10 µM unless noted.
The next assay concerns MALME-3M melanoma. Conditions: 10 µM unless noted.
Another assay concerns MDA-MB-231 breast. Conditions: 10 µM unless noted.
The next assay concerns RXF 393 renal. Conditions: 10 µM unless noted.
The next assay has as its system SF-268 CNS. Conditions: 10 µM unless noted.
The next assay relates to SF-295 CNS. Conditions: 10 µM unless noted.
A further assay deals with SF-539 CNS. Conditions: 10 µM unless noted.
Another assay concerns UACC-257 melanoma. Conditions: 10 µM.

Compounds without any hit were thinned out: in the full panel of roughly 83,000, 20% have a hit.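 Assay: single dose, 48 h. Readout: percent growth (0 = no net growth; negative = cell death). Active: <10.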 Unmarked numbers belong to inactive results. Active and inactive are the calls of the source.

Regarding `O=S(=O)(NCCCNc1nccc(-n2cnc3ccccc32)n1)c1ccc(F)cc1`, the growth in the assay on NCI-H23 lung is 70.4%; with NCI-H226 lung, 64.1%; with NCI-H322M lung, 99.5%; in the assay with HOP-62 NSCLC, 82.7%; in the assay with NCI-H460 lung, 79.7%; in the assay with HOP-92 NSCLC, 87.9%. Further, the growth in the assay with NCI-H522 lung is 68.5%; in the assay with A549/ATCC NSCLC, 88.8%; in the assay with 786-0 renal, 97.7%; in the assay on COLO 205 colon, 86%; in the assay on DU-145 prostate, 87.2%; in the assay with K-562 leukemia, 37.2%. Also, the growth is 86.1% with MALME-3M melanoma; 74.4% in the assay on MDA-MB-231 breast; 163% in the assay with RXF 393 renal; 86.3% with SF-268 CNS; 70.6% with SF-295 CNS; 86.2% in the assay on SF-539 CNS. Also, the growth in the assay on UACC-257 melanoma was 66.2%.
Turning to `O=C(Nc1ccc(F)cc1)c1cc(-c2ccc(F)cc2F)ccc1O`, the growth in the assay on NCI-H23 lung is 1.86% (active); with NCI-H226 lung it was 5.87% (active); in the assay on NCI-H322M lung, 9.89% (active); in the assay with HOP-62 NSCLC, 12%; with NCI-H460 lung it was 4.82% (active); in the assay on HOP-92 NSCLC, -26.6% (active). Also, the growth in the assay on NCI-H522 lung is -4.42% (active); in the assay with A549/ATCC NSCLC, 30.6%; in the assay on 786-0 renal it was 15.5%; with COLO 205 colon, 96.4%; in the assay with DU-145 prostate it was 16%; in the assay on K-562 leukemia, 15.4%. The growth with MALME-3M melanoma is -10.5% (active); in the assay with MDA-MB-231 breast it was 17.6%; with RXF 393 renal, -21.1% (active); with SF-268 CNS, 14.8%; with SF-295 CNS, 25%; with SF-539 CNS it was 15.6%. In the assay with UACC-257 melanoma, the growth was -20.7% (active).
As for `COc1ccc(S(=O)(=O)NCCCNc2nccc(-n3cnc4ccccc43)n2)cc1`, the growth in the assay with NCI-H23 lung was 91.9%; in the assay with NCI-H226 lung it was 73.2%; in the assay on NCI-H322M lung, 104%; in the assay with HOP-62 NSCLC it was 94.9%; with NCI-H460 lung it was 97.3%; with HOP-92 NSCLC it was 75.8%. Moreover, the growth with NCI-H522 lung is 81.1%; in the assay with A549/ATCC NSCLC, 106%; in the assay on 786-0 renal, 95.9%; in the assay on COLO 205 colon it was 108%; with DU-145 prostate, 100%; in the assay on K-562 leukemia, 78.8%. Moreover, the growth with MALME-3M melanoma was 107%; in the assay on MDA-MB-231 breast, 84.1%; in the assay on RXF 393 renal, 80.6%; in the assay with SF-268 CNS, 91.6%; with SF-295 CNS it was 90.5%; in the assay on SF-539 CNS it was 83.9%. The growth with UACC-257 melanoma is 100%.
For `Cc1ccc(NC(=O)c2ccc(CN3CCN(C)CC3)c(I)c2)cc1Oc1ccc(-c2[nH]nc3ncnc(N)c23)cc1`, the growth with NCI-H23 lung was 87.9%; in the assay on NCI-H226 lung, 91.8%; in the assay on NCI-H322M lung it was 89.8%; in the assay on HOP-62 NSCLC it was 105%; with NCI-H460 lung it was 90.4%; in the assay on HOP-92 NSCLC, 83.4%. The growth was 46.6% with NCI-H522 lung; 66.1% in the assay with A549/ATCC NSCLC; -74.7% (active) in the assay on 786-0 renal; 53% in the assay on COLO 205 colon; 99.6% in the assay with DU-145 prostate; 1.61% (active) with K-562 leukemia. For the same molecule, the growth with MALME-3M melanoma is -72.7% (active); in the assay on MDA-MB-231 breast it was 39.3%; with RXF 393 renal it was 44.9%; in the assay with SF-268 CNS it was 90.3%; in the assay on SF-295 CNS it was 78.4%; in the assay on SF-539 CNS, 67.5%. Also, the growth with UACC-257 melanoma is -46.4% (active).
Turning to `Cc1ccc(NC(=O)c2cccc(CN3CCN(C)CC3)c2)cc1Oc1ccc(-c2[nH]nc3ncnc(N)c23)cc1`, the growth in the assay with NCI-H23 lung is 75.6%; with NCI-H226 lung, 76.9%; with NCI-H322M lung, 83.9%; in the assay with HOP-62 NSCLC it was 80.9%; with NCI-H460 lung, 72.8%; with HOP-92 NSCLC it was 65.3%. The growth in the assay on NCI-H522 lung was 77.1%; in the assay on A549/ATCC NSCLC, 61.9%; in the assay with 786-0 renal, 40.8%; with COLO 205 colon it was 10.1%; in the assay with DU-145 prostate it was 81.9%; in the assay with K-562 leukemia, 10.6%. Further, the growth with MALME-3M melanoma is 49.2%; in the assay on MDA-MB-231 breast it was 60.7%; with RXF 393 renal it was 23.3%; in the assay on SF-268 CNS, 73.8%; with SF-295 CNS, 78%; with SF-539 CNS, 62%. Besides, the growth with UACC-257 melanoma is 75.4%.
Take `Cn1c(SC(C(=O)Nc2ccc(F)cc2)c2ccccc2)nc2ccccc2c1=O` (configuration not stated): the growth in the assay with NCI-H23 lung is 103%; with NCI-H226 lung, 102%; in the assay with NCI-H322M lung, 111%; in the assay on HOP-62 NSCLC, 99.6%; with NCI-H460 lung it was 112%; with HOP-92 NSCLC it was 86.9%. The growth is 93.1% in the assay on NCI-H522 lung; 99.1% with A549/ATCC NSCLC; 102% in the assay with 786-0 renal; 119% in the assay on COLO 205 colon; 112% in the assay with DU-145 prostate; 103% in the assay on K-562 leukemia. Besides, the growth in the assay with MALME-3M melanoma was 88%; in the assay with MDA-MB-231 breast it was 99.4%; in the assay with RXF 393 renal, 117%; with SF-268 CNS it was 106%; with SF-295 CNS, 98.2%; in the assay on SF-539 CNS it was 96.1%. Besides, the growth in the assay with UACC-257 melanoma was 95.6%.
As to `CNC(=O)c1cc(N2CCc3cc(NC(=O)Nc4ccc(Cl)c(Cl)c4)ccc32)ccn1`, the growth in the assay with NCI-H23 lung is 95.9%; in the assay with NCI-H226 lung, 95.9%; in the assay on NCI-H322M lung, 98.6%; in the assay with HOP-62 NSCLC, 87%; with NCI-H460 lung it was 82.5%; in the assay with HOP-92 NSCLC, 88.9%. Also, the growth in the assay with NCI-H522 lung was 68.5%; in the assay with A549/ATCC NSCLC, 76.3%; in the assay with 786-0 renal it was 67.2%; with COLO 205 colon it was 77.3%; in the assay with DU-145 prostate it was 97.1%; in the assay with K-562 leukemia, 78.2%. Moreover, the growth with MALME-3M melanoma was 68.3%; in the assay on MDA-MB-231 breast, 90.9%; with RXF 393 renal it was -2.71% (active); with SF-268 CNS it was 104%; in the assay with SF-295 CNS, 71.9%; in the assay with SF-539 CNS, 55.7%. Moreover, the growth with UACC-257 melanoma was 79.8%.
Consider `O=C(NCCCNc1cc(-c2cn(-c3ccccc3)nc2-c2cccc(O)c2)ccn1)Nc1ccc(F)cc1`, for which the growth in the assay with NCI-H23 lung is 26.3%; with NCI-H226 lung, 32.6%; with NCI-H322M lung, 35.3%; with HOP-62 NSCLC it was 24%; in the assay on NCI-H460 lung, 21.4%; with HOP-92 NSCLC it was -11.5% (active). Besides, the growth in the assay on NCI-H522 lung is 1.7% (active); with A549/ATCC NSCLC it was 29.2%; with 786-0 renal, -39.4% (active); with COLO 205 colon it was -39.4% (active); with DU-145 prostate it was 31.4%; with K-562 leukemia, 5.52% (active). The growth in the assay on MALME-3M melanoma is -27.3% (active); in the assay with MDA-MB-231 breast, 0.136% (active); in the assay with RXF 393 renal, -34.9% (active); with SF-268 CNS, 18%; in the assay with SF-295 CNS it was -44.3% (active); in the assay with SF-539 CNS, 6.41% (active). The growth in the assay with UACC-257 melanoma is -51.9% (active).
